Assay results reported in the supplement of paper PMC12645437, “Orthogonal IMiD-Degron Pairs Induce Selective Protein Degradation in Cells” (ACS Chemical Biology, 2025).
The full ranking holds about 8,300 sequences; the median of “log2 fold change of degron read counts, EGFP-low vs EGFP+ sorted cells (limma voom), compound-induced degradation” is about -1.1, and the highest 2% start at about 3.2. This is one part of a sample in which the highest values are shown more often than they occur.

T1: CRBN, Q96SW2
T1 chain: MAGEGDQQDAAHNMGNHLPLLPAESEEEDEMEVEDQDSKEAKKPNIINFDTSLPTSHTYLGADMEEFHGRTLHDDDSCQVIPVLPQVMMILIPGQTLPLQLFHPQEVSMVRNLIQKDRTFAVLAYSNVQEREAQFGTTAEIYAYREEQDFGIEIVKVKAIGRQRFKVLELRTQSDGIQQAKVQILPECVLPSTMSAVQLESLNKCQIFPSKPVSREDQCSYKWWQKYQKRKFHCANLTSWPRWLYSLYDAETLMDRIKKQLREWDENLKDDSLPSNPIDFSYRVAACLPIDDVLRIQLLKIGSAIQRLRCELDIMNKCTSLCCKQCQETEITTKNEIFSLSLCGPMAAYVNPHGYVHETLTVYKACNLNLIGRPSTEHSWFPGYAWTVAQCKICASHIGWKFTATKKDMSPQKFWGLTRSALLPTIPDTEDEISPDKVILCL


Target: T1, CRBN, Q96SW2
Test: log2 fold change of degron read counts, EGFP-low vs EGFP+ sorted cells (limma voom), compound-induced degradation; higher = more compound-induced degradation of the degron-EGFP fusion; degrons are variants of IKZF1/3 zinc finger 2; compound dose not given here
Details: Jurkat, 18 h
[1] = compound: compound 19 (5-tert-butyl-thalidomide)
[2] = compound: compound 22 (5-morpholino-thalidomide)
[3] = compound: compound 33 (diphenyl IMiD analogue)
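Further: pooled lentiviral library of zinc finger degron-EGFP fusions in mCherry-positive Jurkat cells, FACS-sorted after compound exposure, with degron abundance counted by next-generation sequencing.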

| Sequence | log2 fold change of degron read counts [1] | log2 fold change of degron read counts [2] | log2 fold change of degron read counts [3] | log2 fold change of degron read counts (compound: thalidomide) |
| --- | --- | --- | --- | --- |
| FNCDVCGAHFTQKGNLLRHIKL [46F_47N_49D_50V_52G_53A_54H_55F_67L_, Q9UKT9] | -0.166 | -1.87 | -1.95 | -2.36 |
| FLCPQCGAPFTQKGNLLRHIKL [46F_47L_49P_50Q_52G_53A_54P_55F_67L_, Q9UKT9] | -1.51 | -0.398 | 0.89 | 0.718 |
| LRCNQCGFVCTQKGNLLRHIKL [46L_47R_49N_50Q_52G_53F_54V_55C_67L_, Q9UKT9] | -1.27 | -2.74 | -1.29 | -1.39 |
| FGCEICGAFFTQKGNLLRHIKL [46F_47G_49E_50I_52G_53A_54F_55F_67L_, Q9UKT9] | 2.48 | 1.05 | 2.58 | 0.0705 |
| FECPVCGADFTQKGNLLRHIKL [46F_47E_49P_50V_52G_53A_54D_55F_67L_, Q9UKT9] | -1.59 | -1.56 | 2.05 | 2.24 |
| FYCEVCGAQFTQKGNLLRHIKL [46F_47Y_49E_50V_52G_53A_54Q_55F_67L_, Q9UKT9] | 3.53 | 3.57 | 2.99 | 1.94 |
| FRCEVCGAQFTQKGNLLRHIKL [46F_47R_49E_50V_52G_53A_54Q_55F_67L_, Q9UKT9] | 0.18 | 0.339 | 1.48 | 1.56 |
| FDCEVCGAQFTQKGNLLRHIKL [46F_47D_49E_50V_52G_53A_54Q_55F_67L_, Q9UKT9] | 1.45 | 0.572 | -0.0193 | 1.19 |
| FACEVCGAQFTQKGNLLRHIKL [46F_47A_49E_50V_52G_53A_54Q_55F_67L_, Q9UKT9] | 3.49 | 2.06 | 0.981 | 0.73 |
| FECEVCGAQFTQKGNLLRHIKL [46F_47E_49E_50V_52G_53A_54Q_55F_67L_, Q9UKT9] | -0.548 | -1.16 | 1.28 | 2.29 |
| FNCEVCGAQFTQKGNLLRHIKL [46F_47N_49E_50V_52G_53A_54Q_55F_67L_, Q9UKT9] | 2.48 | 1.07 | 0.414 | 0.334 |
| FICEVCGAQFTQKGNLLRHIKL [46F_47I_49E_50V_52G_53A_54Q_55F_67L_, Q9UKT9] | -0.278 | 2.8 | 2.99 | 2.69 |
| FSCEVCGAQFTQKGNLLRHIKL [46F_47S_49E_50V_52G_53A_54Q_55F_67L_, Q9UKT9] | 2.77 | 2.35 | 1.32 | 1.33 |
| FQCEVCGAQFTQKGNLLRHIKL [46F_47Q_49E_50V_52G_53A_54Q_55F_67L_, Q9UKT9] | 0.659 | 2.56 | 2.21 | 3.77 |
| FVCEVCGAQFTQKGNLLRHIKL [46F_47V_49E_50V_52G_53A_54Q_55F_67L_, Q9UKT9] | 0.146 | 2.74 | 2.92 | 2.99 |
| FHCEVCGAQFTQKGNLLRHIKL [46F_47H_49E_50V_52G_53A_54Q_55F_67L_, Q9UKT9] | 1.71 | 2.6 | 1.97 | 0.794 |
| FWCEVCGAQFTQKGNLLRHIKL [46F_47W_49E_50V_52G_53A_54Q_55F_67L_, Q9UKT9] | 3.44 | 3.79 | 2.82 | 2.03 |
| FTCNQCGALFTQKGNLLRHIKL [46F_47T_49N_50Q_52G_53A_54L_55F_67L_, Q9UKT9] | -2.64 | -2.95 | -1.35 | -2.16 |
| FRCEICGRWFTQKGNLLRHIKL [46F_47R_49E_50I_52G_53R_54W_55F_67L_, Q9UKT9] | -2.31 | -2.38 | -1.89 | 0.776 |
| FFCPICGHAFTQKGNLLRHIKL [46F_47F_49P_50I_52G_53H_54A_55F_67L_, Q9UKT9] | -0.981 | -1.5 | -0.604 | -1.29 |
| FHCNQCGACFTQKGNLLRHIKL [46F_47H_49N_50Q_52G_53A_54C_55F_67L_, Q9UKT9] | -1.49 | -1.87 | -1.86 | -2.37 |
| LRCNQCGFLCTQKGNLLRHIKL [46L_47R_49N_50Q_52G_53F_54L_55C_67L_, Q9UKT9] | -1.18 | -1.92 | -1.55 | -1.3 |
| FLCSVCGHVFTQKGNLLRHIKL [46F_47L_49S_50V_52G_53H_54V_55F_67L_, Q9UKT9] | -2.42 | -2.11 | -2.5 | -2.18 |
| FFCEQCGAAFTQKGNLLRHIKL [46F_47F_49E_50Q_52G_53A_54A_55F_67L_, Q9UKT9] | 0.842 | 1.01 | 0.32 | -1.11 |
| FTCNQCGAMFTQKGNLLRHIKL [46F_47T_49N_50Q_52G_53A_54M_55F_67L_, Q9UKT9] | -2.5 | -2.41 | -1.29 | -1.58 |
| FWCPQCGARFTQKGNLLRHIKL [46F_47W_49P_50Q_52G_53A_54R_55F_67L_, Q9UKT9] | 0.926 | 3.08 | 0.0765 | 0.0591 |
| FGCEVCGAQFTQKGNLLRHIKL [46F_47G_49E_50V_52G_53A_54Q_55F_67L_, Q9UKT9] | 3.18 | 2.36 | 1.12 | 0.866 |
| FFCEVCGAQFTQKGNLLRHIKL [46F_47F_49E_50V_52G_53A_54Q_55F_67L_, Q9UKT9] | 3.36 | 3.6 | 2.42 | 1.89 |
| FTCEVCGAQFTQKGNLLRHIKL [46F_47T_49E_50V_52G_53A_54Q_55F_67L_, Q9UKT9] | -0.192 | 2.19 | 2.27 | 2.79 |
